Screening results (PubChem BioAssay)
IL1B secr inh – blocks inflammasome-driven IL-1 beta release; THP-1 LPS/ATP IL-1B secretion, AlphaLISA, 16 h; active compounds read low; activity change, % at 57.5 µM; actives 4.7% (n = 360,000); AID 743279; in the data active = activity change below about -50%; inconclusive = mostly about -30% to -49%
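THP-1 cells pretreated 1 hr with compounds (up to 57.5 uM final), then stimulated with LPS (250 ng/mL final) plus ATP (1.25 mM final); secreted IL-1B measured by AlphaLISA after 16 hr, decreased signal indicating inhibition.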
DT40 TDP1 no CPT – qHTS for Inhibitors of human tyrosyl-DNA phosphodiesterase 1 (TDP1): qHTS in cells in absence of CPT. DT40 Tdp1-/- hTDP1 cells, no CPT, ATP luminescence, 48 h. Potency, µM (series often up to 46.2 µM), for the others: at the highest dose activity change, negative = growth inhibition, most hits filed as inhibitors. actives 15% (n = 420,000); note: potency is the fitted concentration of half-maximal effect; nearly all actives have a fitted effect of over 55% in size
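Growth kinetics read by CellTiter-Glo luminescence after ≥48 hr at 37 °C. Cells: DT40 Tdp1-/- stably carrying human TDP1, 400 per well, compound exposure in the absence of CPT (DMSO vehicle).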
ELG1 DNA repair – inhibitors of ELG1-dependent DNA repair in HEK293T cells | Potency, µM (doses to about 46.1 µM), without a hit: top-dose activity change, negative = inhibition, hits mostly inhibitors | actives 2.3% (n = 330,000) | AID 504467 | HEK293T ELG1-luciferase reporter, luminescence, 16 h; DNA damage induced by 5-fluorouridine; note: potency is the fitted concentration of half-maximal effect; nearly all actives have a fitted effect of over 55% in size
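In this reporter screen, reduction of luminescence relative to DMSO vehicle indicated activity. Compounds and 5-fluorouridine were added together to 2,000 cells per well, incubated for 16 hr at 37 °C, then developed with ONE-Glo.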
TDP1 cell CPT – DT40-hTDP1 cell growth loss with CPT; actives 12% (n = 420,000); AID 686979; Potency, µM (highest dose often 46.2 µM), for the others: at the highest dose activity change, negative = growth inhibition, actives largely listed as inhibitors; chicken DT40 Tdp1-/-;hTDP1 cells + 20 nM CPT, ATP luminescence, 48 h; note: potency is the fitted concentration of half-maximal effect; nearly all actives have a fitted effect of over 55% in size
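Chicken DT40 Tdp1-/- cells complemented with human TDP1, 400 cells/well, exposed to compounds plus 20 nM camptothecin for at least 48 h at 37 C; viability read as ATP content by CellTiter-Glo luminescence.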
HT1080NT lethal – kills 2HG-producing HT-1080-NT fibrosarcoma cells | actives 1.6% (n = 360,000) | HT-1080-NT fibrosarcoma viability, CellTiter-Glo ATP luminescence, 48 h | AID 686970 | Potency, µM (titrated, usually from 46.1 µM), for inactives: top-dose activity, negative = less viability, hits mostly cytotoxic;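 note: NT is the 2HG producing partner of a matched IDH1 knockdown line; potency is the fitted concentration of half-maximal effect; 0% = DMSO-treated cells and -100% = media-only wells without cells; nearly all actives have a fitted effect of over 55% in size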
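HT-1080-NT; 750 cells/well; 5% FBS RPMI; 48 h compound, 37 degrees C; CellTiter-Glo luminescence; curve fitting and curve-class assignment.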
HT1080 IDH1KD tx – kills HT-1080 cells with IDH1 knockdown | HT-1080 IDH1 knockdown viability, ATP luminescence, 48 h | Potency, µM (series often up to 46.1 µM), for the others: at the top dose activity, negative = toxicity, actives largely listed as cytotoxic | actives 2% (n = 360,000) | AID 686971;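 note: potency is the fitted concentration of half-maximal effect; 0% = DMSO wells and -100% = cell-free medium wells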
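Cytotoxicity counter-line: IDH1KD HT-1080, 48 h, CellTiter-Glo. Curves classed by r2, magnitude and activity.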
The depositor's hits bear a star; u = inconclusive; x = no result shown; [ ] = dose if it differs, or a comment. The list is not random: actives were taken first. Their share in the collection is about 19%. Unless noted, calls come from the whole dose curve; as a rule, active = well fitted curve in the direction sought with a large enough effect; inconclusive = small, poorly fitted or top-dose-only effect, or another doubt; inactive = no such curve, though single readings can be large; an effect the other way counts as inactive or inconclusive. Unless noted, % is set by controls: 0 for no effect and ±100 for the full control effect.

SMILES	IL1B secr inh	DT40 TDP1 no CPT	ELG1 DNA repair	TDP1 cell CPT	HT1080NT lethal	HT1080 IDH1KD tx
CCOCC(=O)Nc1c(C(=O)Nc2ccc3c(c2)OCCO3)oc2ccccc12	0	8.2µM*	u	u	u	u
CCOc1ccc(NC(=O)Cn2c(=O)n(-c3ccccc3)c(=O)c3ccc(C(=O)NCc4ccc5c(c4)OCO5)cc32)cc1	x	21µM*	x	21µM*	x	x
CCc1ccc2occ(CC(=O)Nc3sc4c(c3C(=O)OC)CCC4)c2c1	x	18µM*	x	13µM*	x	x
O=C(c1cccc(C(F)(F)F)c1)c1c[nH]c(C(=O)NCC2CCCO2)c1 (stereo unspecified)	-11	u	u	-20%	-10%	-11%
O=C1NC[C@@H](CCCCN2C[C@H](Cc3ccc(O)cc3)N(CCC3CCCCC3)C(=O)C2=O)N(CCC2CCCCC2)C1=O	-26	-19%	x	10%	u	u
COc1cccc(NC(=O)CN(C)C(=O)/C=C/c2cn(Cc3ccccc3)nc2-c2cccnc2)c1	u	u	15µM*	u	-23%	-3%
O=C(CSc1nncn1-c1cccnc1)Nc1cccc([N+](=O)[O-])c1	-3	-4%	-1%	2%	6%	4%
COc1cccc(-c2nn(-c3ccccc3)cc2C(=O)Nc2nccs2)c1	u	u	u	u	-19%	-11%
Cc1ccc(N(C)C(=O)c2cc(S(=O)(=O)N3CCOCC3)cn2C)cc1	x	-16%	x	-19%	x	x
O=C(Nc1ccc2c(c1)OCCO2)c1ccccc1F	-9	15µM*	u	7.3µM*	0%	-1%
Cc1cccc(OCCNc2cc(N3CCN(C)CC3)ccc2[N+](=O)[O-])c1	u	23µM*	-6%	u	2%	16%
COc1ccccc1N1CCN(C(=O)c2cccc(S(=O)(=O)N3CCCCCC3)c2)CC1	4	18µM*	13µM*	u	-3%[9.24 µM]	-3%
O=C(COc1ccc(S(=O)(=O)NC2CCCCC2)cc1Cl)Nc1ccc2c(c1)OCO2	-59*	u	u	u	u	u
O=C(C1=C[C@H](c2ccc(C(F)(F)F)cc2)C[C@H](OCc2ccc(CO)cc2)O1)N1CCCCCCC1	-22	u	u	u	u	u
S=C(NCc1ccccn1)Nc1ccc(Cl)c(Cl)c1	-63*	u	11%	16µM*	-4%	-12%
COc1ccccc1C(=O)Nc1ccc(S(=O)(=O)Nc2nc(C)cc(C)n2)cc1	x	5%	x	2%	x	x
Cc1ccc(OCC(=O)N2c3ccccc3CC2C)c([N+](=O)[O-])n1 (stereo unspecified)	-7	-87%	0%	16µM*	-1%	2%
COCCCNC(=S)Nc1cccc2ncccc12	159	u	-12%	u	u	u
Cc1cc(C)cc(Nc2cc(C(=O)NCc3ccccc3)c3ccccc3n2)c1	x	21µM*	x	23µM*	x	x
COCOc1cccc(CN2CCC2(C)C(=O)NCCNC(C)=O)c1 (stereo unspecified)	22	24%	x	2%	u	u
O=C(CNC(=O)c1ccc2c(c1)OCO2)N/N=C/c1cc(Br)ccc1O	115	8.2µM*	-26%	8.2µM*	u	12µM*
CC(C)c1ccccc1NC(=O)Cn1cnc2c1c(=O)n(C)c(=O)n2C	x	-22%	x	-21%	x	x
CCN1CCN(Cc2ccc(NC(=O)c3ccc(C)c(NC(=O)c4csc(-c5ccncc5)n4)c3)cc2C(F)(F)F)CC1	0	23µM*	u	16µM*	u	u
COc1ccc(OC(F)(F)F)cc1CC1(C)C(=O)Nc2c(Cl)ccc(Cl)c21 (stereo unspecified)	-11	u	x	u	u	u
O=C(Cn1cc(C(=O)C2CC2)c2ccccc21)Nc1ccc(Br)cc1	x	-12%	x	-10%	x	x
SMILES	IL1B secr inh	DT40 TDP1 no CPT	ELG1 DNA repair	TDP1 cell CPT	HT1080NT lethal	HT1080 IDH1KD tx
CN(/N=C/c1ccc(N(C)C)cc1)C1=NS(=O)(=O)c2ccccc21	-12	u	-3%	4.1µM*	u	u
Cc1cc(NC(=O)CSc2ccccc2)no1	-8	-11%	9%	-17%	-6%	-2%
CC(C)(C)c1ccc(OCCC(=O)Nc2cccc(S(=O)(=O)N3CCCC3)c2)cc1	2	u	u	u	-9%	-9%
CCOC(=O)CSc1nc2cc3c(cc2c(=O)n1CCCCCC(=O)NCc1ccc(OC)cc1)OCO3	x	u	x	-27%	x	x
COc1ccc(OC(C)C(=O)NC2CCCCCC2)cc1 (stereo unspecified)	28	2%	x	-5%	-1%	1%
CSc1ccc(CCNC(=O)Cn2ccc3cc(S(=O)(=O)N4CCCCCC4)ccc32)cc1	x	u	x	15µM*	x	x
CCc1cnc2c(c1SCc1ccccc1C)c(=O)n(C)c(=O)n2C	x	u	x	-25%	x	x
CC(C)C/C(O)=C/c1nc2cc(Cl)ccc2oc1=O	1	u	3%	u	u	u
COc1cccc2sc(Nc3nnc(-c4ccc(F)cc4)o3)nc12	15	5.8µM*	14%	5.8µM*	-7%	-24%
Cc1cccc(Nc2nc3c(s2)CCCC3)c1	-5	18µM*	u	23µM*	-6%	0%
O=C(c1ccc2c(c1)N(Cc1ccc(F)cc1)C(=O)c1ccccc1S2(=O)=O)N1CCC(Cc2ccccc2)CC1	x	5.2µM*	x	5.8µM*	x	x
CC1c2[nH]c3ccccc3c2C[C@H]2C(=O)N(CCCN(C)C)CC(=O)N12 (stereo partly specified)	-6	-6%	u	21%	7%	12%
Cc1csc(NC(=O)C2=NN(c3ccccc3)C(=O)CC2)n1	18	7%	9%	-3%	7%	2%
CC(C)Cn1c(N)c(C(=O)COC(=O)c2ccccc2C(=O)c2ccccc2)c(=O)n(C)c1=O	11	9.2µM*	16µM*	16µM*	-6%	-4%
O=C(Nc1cccc(F)c1)c1oc2ccccc2c1NC(=O)C12CC3CC(CC(C3)C1)C2	x	12%	x	-5%	x	x
